The panel holds about 83,000 compounds, 20% with a hit somewhere; the sample as a whole holds those more often.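 48-hour exposure, single concentration, 96-well plates; percent growth endpoint where 0 means no net growth. Active: below 10.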 Values without a mark were called inactive. Active and inactive are the calls of the source.
How the values were obtained:
Assay in all cases: NCI-60 one-dose screen, 48 h (100 = growth as untreated, 0 = no growth, -100 = all killed)
Conditions in all cases: 10 µM unless noted
SK-MEL-2 melanoma = tested on: SK-MEL-2 melanoma
EKVX NSCLC = tested on: EKVX NSCLC
SN12C renal = tested on: SN12C renal
UO-31 renal = tested on: UO-31 renal
TK-10 renal = tested on: TK-10 renal
ACHN renal = tested on: ACHN renal
CAKI-1 renal = tested on: CAKI-1 renal
A498 renal = tested on: A498 renal
CCRF-CEM leukemia = tested on: CCRF-CEM leukemia
MOLT-4 leukemia = tested on: MOLT-4 leukemia
SR leukemia = tested on: SR leukemia
RPMI-8226 leukemia = tested on: RPMI-8226 leukemia
OVCAR-8 ovarian = tested on: OVCAR-8 ovarian
OVCAR-5 ovarian = tested on: OVCAR-5 ovarian
OVCAR-4 ovarian = tested on: OVCAR-4 ovarian
SK-OV-3 ovarian = tested on: SK-OV-3 ovarian
IGROV1 ovarian = tested on: IGROV1 ovarian
OVCAR-3 ovarian = tested on: OVCAR-3 ovarian
HS 578T breast = tested on: HS 578T breast
NCI/ADR-RES ovarian = tested on: NCI/ADR-RES ovarian

Row | Compound | growth (SK-MEL-2 melanoma) | growth (EKVX NSCLC) | growth (SN12C renal) | growth (UO-31 renal) | growth (TK-10 renal) | growth (ACHN renal) | growth (CAKI-1 renal) | growth (A498 renal) | growth (CCRF-CEM leukemia) | growth (MOLT-4 leukemia) | growth (SR leukemia) | growth (RPMI-8226 leukemia) | growth (OVCAR-8 ovarian) | growth (OVCAR-5 ovarian) | growth (OVCAR-4 ovarian) | growth (SK-OV-3 ovarian) | growth (IGROV1 ovarian) | growth (OVCAR-3 ovarian) | growth (HS 578T breast) | growth (NCI/ADR-RES ovarian)
1 | Oc1cccc2ccc(-c3nnc(SCc4ccc(O)c5ncccc45)n3-c3ccccc3)nc12 | 25.5% | 15.3% | 20% | -22.8% (active) | 14.2% | 7.49% (active) | 18.1% | 31.5% | 11.6% | 12.2% | 31.2% | 15.6% | 6.56% (active) | 47.8% | 16.8% | 12.1% | 11.2% | 28.3% | 18.5% | 7.68% (active)
2 | O=S(=O)(NCCCNc1nccc(-c2[nH]c(-c3ccccc3)nc2-c2ccc(Cl)c(O)c2)n1)c1ccc(Br)cc1 | -22.4% (active) | 44.2% | 37.5% | 36.8% | 66.6% | 24.2% | 33.6% | 65.4% | 21.5% | 22.8% | 15.3% | 22.1% | 33.3% | 72.2% | 46.6% | 68.4% | 36.8% | 24.1% | 63.2% | 42.6%
3 | CC[C@]12C=CCN3CC[C@@]4(c5cc(NC(=O)COc6cc(O)c7c(=O)cc(-c8ccccc8)oc7c6)c(OC)cc5N(C)[C@H]4[C@@](O)(C(=O)OC)[C@@H]1OC(C)=O)[C@@H]32 | -82.9% (active) | -42.2% (active) | -75.4% (active) | -84.9% (active) | -45.5% (active) | -78.1% (active) | -78.3% (active) | -89.6% (active) | -20.2% (active) | -23% (active) | -30.7% (active) | -31.6% (active) | -17.7% (active) | -86% (active) | -66.9% (active) | -86.1% (active) | -77.7% (active) | -86.2% (active) | 2.1% (active) | -49.9% (active)
4 | N#Cc1c(NC(=O)c2cccc(C(F)(F)F)c2F)sc2c1CCC(=O)C2 | 5.28% (active) | 5.47% (active) | 7.61% (active) | -99.7% (active) | 24.1% | -95.5% (active) | -83.5% (active) | -8.37% (active) | 7.8% (active) | -0.731% (active) | 0.648% (active) | -24.6% (active) | 11.7% | -6.14% (active) | -36.3% (active) | 5.3% (active) | -0.691% (active) | -40.5% (active) | -17% (active) | -3.6% (active)
5 | c1cc(-c2nc3ccc4[nH]ncc4c3c3c2CCCC3)[nH]n1 | 29.1% | 60.8% | 75% | 50.7% | 36% | 32.6% | 27.6% | 16.2% | 46.7% | 67.8% | 7.95% (active) | 55.1% | 70.2% | 89% | 89.6% | 9.7% (active) | 44.5% |  | 41.3% | 78.8%
6 | COc1ccc(C(=O)Nc2ncc(Cc3ccccc3Cl)s2)cc1 | -1.02% (active) | 41.7% | 32.7% | 38.1% | 64.3% | 32.5% | 36.4% | -8.09% (active) | 18.7% | 13.8% | 16.4% | 22.2% | 12.3% | 36.5% | 62.1% | 29% | 28.2% |  | 8.76% (active) | 5.87% (active)
7 | C[C@@H](Nc1c(C#N)cnc2ccc(-c3cnc(Cl)c(NS(C)(=O)=O)c3)cc12)c1ccccc1 | -29.4% (active) | -9.44% (active) | 9.48% (active) | 4.15% (active) | -17.9% (active) | 8.09% (active) | -18.4% (active) | -49.8% (active) | 2.97% (active) | -35.6% (active) | -14.1% (active) | -34.9% (active) | 16.3% | 4.76% (active) | 0.536% (active) | -7.04% (active) | -30.4% (active) |  | -15.9% (active) | 31.5%
8 | COc1ccc([C@@H]2[C@@H](O)C(=O)N2c2cc(OC)c(OC)c(OC)c2)cc1F | -5.37% (active) | 41.8% | 28.7% | 30.1% | 86.3% | 28.4% | 30.3% | -29.5% (active) | 18.5% | 15.8% | 8.72% (active) | 21.5% | -5.69% (active) | 31.5% | 63.2% | 28.3% | 18.9% |  | -2.79% (active) | -6.67% (active)

Source: PubChem BioAssay (NCI)
